Potency data for 35 compounds are collected here from PubChem BioAssay (Tox21).

Inconclusive results are not listed. Entries that show only a call come without a potency. The source made the active and inactive calls. Unless noted, calls follow the shape of the full dose curve.

A short description of the first experiment: qHTS assay for small molecules that induce genotoxicity in human embryonic kidney cells expressing luciferase-tagged ATAD5 (AID 651632; active = well fitted activation curve with a large enough effect in the repeat runs; also: nearly all actives have a fitted effect of over 15% in size). Particulars: HEK293T ATAD5-luciferase induction, 16 h; series mostly up to 83.3 µM. Put shortly:
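Cells were seeded at 2,000 per well, dosed with compound, and incubated 16 hr at 37C in 5% CO2. Luciferase activity was then quantified after a 30 min room-temperature incubation with Amplite.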
(Quantitative high-throughput screening tests each substance at several concentrations.)
Turning to `CS/C(C)=N/OC(=O)N(C)SN(C)C(=O)O/N=C(\C)SC`, the Potency result is “inactive”.
As for `[CH3][Sn]([CH3])([Cl])[Cl]`, the Potency entry was “inactive”.
For the compound `CCOP(=S)(OCC)SCn1nnc2ccccc2c1=O`, the Potency result was “inactive”.
For `COP(=S)(Oc1cc(Cl)c(Br)cc1Cl)c1ccccc1` (stereo unspecified), the Potency entry is “inactive”.
On the same count and under the same terms, next, `CC(C)(C)c1cc([N+](=O)[O-])cc([N+](=O)[O-])c1O`: “inactive”; `CCCCC(O)(Cn1cncn1)c1ccc(Cl)cc1Cl` (stereo unspecified): “inactive”; `Clc1cccc2ccccc12`: “inactive”.
On the same count and under the same terms, next, `CC1(C)CCC(Cc2ccc(Cl)cc2)C1(O)Cn1cncn1` (stereo unspecified): “inactive”.
Same read-out and setting: for `CO/N=C(/C(=O)OC)c1ccccc1COc1ccccc1C` the value was “inactive”.
Regarding `O=C(NC(=O)c1c(F)cccc1F)Nc1ccc(OC(F)(F)C(F)OC(F)(F)F)c(Cl)c1` (stereo unspecified), the Potency result was “inactive”.
On to `O=C1c2ccccc2C(=O)C1C(=O)C(c1ccccc1)c1ccccc1`, for which the Potency result is “inactive”.
On the same count and under the same terms, for `O=C1CN=C(c2ccccc2)c2cc(Cl)ccc2N1CC1CC1` the value was “inactive”; for `OC(c1ccc(Cl)cc1)(c1ccc(Cl)cc1)c1cccnc1`, “inactive”.
Same read-out and setting: for `Cc1c(F)c(F)c(COC(=O)C2C(/C=C(\Cl)C(F)(F)F)C2(C)C)c(F)c1F` (stereo unspecified) the value was “inactive”; for `CCOP(=S)(Oc1ccc([N+](=O)[O-])cc1)c1ccccc1` (stereo unspecified), “inactive”.
The same measure, in the same setting: next, `O=[N+]([O-])C(Br)(CO)CO`: “inactive”.
As for `O=C(O)C(F)(F)C(F)(F)C(F)(F)C(F)(F)C(F)(F)C(F)(F)C(F)(F)C(F)(F)C(F)(F)F`, the Potency result is “inactive”.
The same measure, in the same setting: for `NS(=O)(=O)C(F)(F)C(F)(F)C(F)(F)C(F)(F)C(F)(F)C(F)(F)C(F)(F)C(F)(F)F` the value was “inactive”; for `C/C(=C\c1ccccc1)[N+](=O)[O-]`, “inactive”; for `COCCOCCO`, “inactive”.
On the same count and under the same terms, next, `Clc1cccc(SC2CCNCC2)n1`: “inactive”; `CC(C)(C)C(O)C(Oc1ccc(Cl)cc1)n1cncn1` (stereo unspecified): “inactive”; `O=C(Nc1ccccc1)Nc1ccnc(Cl)c1`: “inactive”.
Turning to `O=[N+]([O-])c1cc(C(F)(F)F)cc([N+](=O)[O-])c1Cl`, the Potency result is “inactive”.
As to `C=CC(=O)OCC(C)O` (stereo unspecified), the Potency result is “inactive”.
Still for that read-out and setting: for `O=C(O)CC(Cl)C(=O)O` (stereo unspecified) the value was “inactive”.
Same read-out and setting: next, `O=C(O)C1(c2ccc3c(c2)OC[C@H](Cc2ccc(-c4ccccc4)cc2)[C@H]3O)CCCC1`: “inactive”.

The nature of another experiment: qHTS assay for small molecule agonists of the p53 signaling pathway - cell viability (AID 651633). Also: nearly all actives have a fitted effect of over 30% in size. Also: potency is read from the fitted curve at half-maximal effect. The following applies: p53RE-bla HCT-116 viability, ATP luminescence, 16 h; series mostly up to 83.3 µM. The method, boiled down:
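p53RE-bla cells, seeded at 4,000 per well and rested 5 h at 37 C/5% CO2, received compounds in DMSO for 16 h at 37 C. CellTiter-Glo was then added, and luminescence was read after 30 min at room temperature to gauge cytotoxicity.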
With `CS/C(C)=N/OC(=O)N(C)SN(C)C(=O)O/N=C(\C)SC`, the Potency entry was “inactive”.
As to `O=C=Nc1ccc(Cl)cc1`, the Potency result is “inactive”.
On the same count and under the same terms, for `CCOP(=S)(OCC)SCn1nnc2ccccc2c1=O` the value was 27.3 µM (active).
Turning to `Cl/C=C\C[N+]12CN3CN(CN(C3)C1)C2`, the Potency entry was “inactive”.
For `Clc1cc(C(Cl)(Cl)Cl)cnc1Cl`, the Potency result is “inactive”.
Turning to `O=C1C(=O)c2cccc3cccc1c23`, the Potency entry is “inactive”.
On to `BrCC(Br)C1CCC(Br)C(Br)C1` (stereo unspecified), for which the Potency entry was “inactive”.
Still for that read-out and setting: next, `COC(=O)C(Br)CBr` (stereo unspecified): “inactive”; `O=C(Nc1ccccc1)Nc1ccnc(Cl)c1`: “inactive”.
The same measure, in the same setting: for `O=[N+]([O-])c1cc(C(F)(F)F)cc([N+](=O)[O-])c1Cl` the value was “inactive”; for `O=C(O)CC(Cl)C(=O)O` (stereo unspecified), “inactive”; for `C=CCN1CC[C@]23c4c5ccc(O)c4O[C@H]2C(=O)CC[C@@]3(O)[C@H]1C5`, “inactive”.

Another experiment can be described thus: qHTS assay for small molecules that induce genotoxicity in human embryonic kidney cells expressing luciferase-tagged ATAD5 - cell viability (AID 651634). Also: nearly all actives have a fitted effect of over 25% in size. Also: potency is read from the fitted curve at half-maximal effect. Particulars: HEK293T ATAD5-luc cells viability, CellTiter-Fluor, 15.5 h; series mostly up to 83.3 µM. The method, boiled down: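 Cells (HEK293T, luciferase-tagged ATAD5) are seeded at 2,000 per well, dosed with compound or DMSO vehicle, and incubated 15.5 hr at 37C and 5% CO2. CellTiter-Fluor is added for 30 min before fluorescence is measured.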
In the case of `[CH3][Sn]([CH3])([Cl])[Cl]`, the Potency entry was “inactive”.
The same measure, in the same setting: next, `COP(=S)(Oc1cc(Cl)c(Br)cc1Cl)c1ccccc1` (stereo unspecified): “inactive”; `CC(C)(C)c1cc([N+](=O)[O-])cc([N+](=O)[O-])c1O`: 6.09 µM (active); `Clc1cccc2ccccc12`: “inactive”.
Take `Cl/C=C\C[N+]12CN3CN(CN(C3)C1)C2`: the Potency entry was “inactive”.
On the same count and under the same terms, for `Clc1cc(C(Cl)(Cl)Cl)cnc1Cl` the value was “inactive”; for `O=C1C(=O)c2cccc3cccc1c23`, 54.4 µM (active); for `CO/N=C(/C(=O)OC)c1ccccc1COc1ccccc1C`, “inactive”.
On the same count and under the same terms, for `O=C(NC(=O)c1c(F)cccc1F)Nc1ccc(OC(F)(F)C(F)OC(F)(F)F)c(Cl)c1` (stereo unspecified) the value was “inactive”; for `O=C1c2ccccc2C(=O)C1C(=O)C(c1ccccc1)c1ccccc1`, “inactive”; for `O=C1CN=C(c2ccccc2)c2cc(Cl)ccc2N1CC1CC1`, “inactive”.
In the case of `OC(c1ccc(Cl)cc1)(c1ccc(Cl)cc1)c1cccnc1`, the Potency result was “inactive”.
As to `BrCC(Br)C1CCC(Br)C(Br)C1` (stereo unspecified), the Potency result is “inactive”.
The same measure, in the same setting: next, `CC(C)O.CC(C)O.OCCN(CCO)CCO.OCCN(CCO)CCO.[Ti]`: “inactive”; `Cc1c(F)c(F)c(COC(=O)C2C(/C=C(\Cl)C(F)(F)F)C2(C)C)c(F)c1F` (stereo unspecified): “inactive”.
Consider `COC(=O)C(Br)CBr` (stereo unspecified), for which the Potency result is “inactive”.
The same measure, in the same setting: next, `CCOP(=S)(Oc1ccc([N+](=O)[O-])cc1)c1ccccc1` (stereo unspecified): “inactive”; `O=[N+]([O-])C(Br)(CO)CO`: “inactive”.
`O=C(O)C(F)(F)C(F)(F)C(F)(F)C(F)(F)C(F)(F)C(F)(F)C(F)(F)C(F)(F)C(F)(F)F`: the Potency entry is “inactive”.
Turning to `NS(=O)(=O)C(F)(F)C(F)(F)C(F)(F)C(F)(F)C(F)(F)C(F)(F)C(F)(F)C(F)(F)F`, the Potency entry is “inactive”.
With `C/C(=C\c1ccccc1)[N+](=O)[O-]`, the Potency is 24.3 µM (active).
On the same count and under the same terms, next, `COCCOCCO`: “inactive”; `Clc1cccc(SC2CCNCC2)n1`: “inactive”; `C=CC(=O)OCC(C)O` (stereo unspecified): “inactive”.
On the same count and under the same terms, next, `O=C(O)CC(Cl)C(=O)O` (stereo unspecified): “inactive”.
Same read-out and setting: for `C=CCN1CC[C@]23c4c5ccc(O)c4O[C@H]2C(=O)CC[C@@]3(O)[C@H]1C5` the value was “inactive”; for `O=C(O)C1(c2ccc3c(c2)OC[C@H](Cc2ccc(-c4ccccc4)cc2)[C@H]3O)CCCC1`, “inactive”.
